The list is not random: actives were taken first. Their share in the collection is about 3.9%.
NTR1 ag – activates human neurotensin receptor 1 | NTR1-U2OS beta-arrestin-GFP spot imaging, agonist mode | activation, % at 20 µM | hit rate 0.17% among 330,000 | AID 493036;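 active means activation at or above 40% of the spot to cytoplasm intensity ratio, with at least 20 cells analyzed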
Target sequence (P30989 whole entry, looked up): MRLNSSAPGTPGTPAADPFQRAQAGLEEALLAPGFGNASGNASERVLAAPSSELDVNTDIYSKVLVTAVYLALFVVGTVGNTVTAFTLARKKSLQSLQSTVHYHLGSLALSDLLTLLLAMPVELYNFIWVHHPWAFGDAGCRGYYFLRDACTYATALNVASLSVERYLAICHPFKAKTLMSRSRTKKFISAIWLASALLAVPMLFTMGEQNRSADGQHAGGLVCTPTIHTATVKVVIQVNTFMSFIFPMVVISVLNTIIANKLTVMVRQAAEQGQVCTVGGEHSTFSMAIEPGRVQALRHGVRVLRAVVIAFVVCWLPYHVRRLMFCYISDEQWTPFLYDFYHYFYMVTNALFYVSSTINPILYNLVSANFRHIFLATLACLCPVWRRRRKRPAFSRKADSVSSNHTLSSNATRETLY
UBC9 SUMO inh – blocks human SUMOylation mediated by UBC9. P63279. HTRF SUMOylation assay, SAE1/SAE2 + UBC9, in vitro. inhibition, % at 35 µM. hit rate 0.36% among 290,000; in the data active means inhibition above about 50%, passing the limit was not always enough
Target sequence (P63279 whole entry, looked up): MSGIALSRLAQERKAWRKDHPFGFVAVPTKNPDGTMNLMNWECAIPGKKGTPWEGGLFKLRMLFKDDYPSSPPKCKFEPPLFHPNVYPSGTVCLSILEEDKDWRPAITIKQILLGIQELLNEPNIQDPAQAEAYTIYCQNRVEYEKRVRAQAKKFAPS
ALR inh – human ALR oxidase inhibition via reduced H2O2; inhibition, % (concentration not given with the values); hit rate 3.8% among 290,000; AID 485317; purified ALR, DTT oxidation, H2O2 HRP-luminol luminescence; P55789;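 active means mean replicate inhibition above about 79%, with every replicate also reaching it, limit read from the data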
Cardio protect – myocardial damage modulation in H9c2 cells | H9c2 cardiomyocytes, H2O2 injury protection, ATPLite, 2 h | protection from H2O2 cell death, % at 20 µM | hit rate 0.63% among 360,000;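 active means compounds giving at least 50% protection of heart cells from peroxide-induced death in the single-dose screen, raw or plate-pattern-corrected value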
Large screens that a line does not name were inactive.

COc1ccc(CCNc2nc(-c3ccc(O)cc3)cs2)cc1OC	none
CCN(CC)c1ccc(NC(=O)CCS(=O)(=O)c2cccc3nsnc23)c(C)c1	ALR inh 99
COC(=O)c1ccc(NC(=O)c2ccc(F)cc2)o1	none
O=C(O)COc1ccc(/C=N/NC(=O)COc2nsnc2N2CCOCC2)cc1	none
CCCN1C(=O)c2cc(C(=O)NC3CCCCCC3)ccc2C1O (configuration not stated)	ALR inh 96.3
NC(=S)n1[nH]c(-c2ccc([N+](=O)[O-])cc2)c(N=Nc2ccc(Cl)cc2)c1=O	UBC9 SUMO inh 64.0 (no result: NTR1 ag, ALR inh)
Cc1ccc(OCC(O)Cn2c(NCCc3ccccc3)nc3c2c(=O)[nH]c(=O)n3C)cc1 (configuration not stated)	none
CC(C)(C)c1ccc(Oc2ccc(N)cn2)cc1	ALR inh 98
Cc1cc(C)n2nc(NCc3ccccc3)nc2n1	none
CCOc1ccc(-c2nc(=S)[nH][nH]2)cc1	none (no result: ALR inh)
CCOC(=O)CN1CC23C=CC(O2)C(C(=O)NC2CCCCCC2)C3C1=O (configuration not stated)	none
N#Cc1c(-c2ccccc2)nc(SCC(=O)Nc2nnc(C(F)(F)F)s2)[nH]c1=O	none
CN1CCc2nc(SCC(=O)Nc3ccc(F)cc3)c(C#N)cc2C1	ALR inh 99 (no result: Cardio protect)
CCn1c(SCC(=O)Nc2nc(C)c(C)s2)nnc1-c1cccs1	none
COc1ccc(NC(=O)CSc2nnc(C)n2C2CCCCC2)cc1	none
Cc1cccc(Oc2ccc3c(c2)cc(C(=O)O)n3C)c1	ALR inh 98
CC(=O)Nc1ccc(NC(=S)NC(=O)C2CCCC2)cc1	none
CCOc1cc(NC2CS(=O)(=O)CC2O)c(OCC)cc1NC(=O)c1ccccc1 (configuration not stated)	ALR inh 88.7
Oc1c(Br)cc(/C=N/n2c(-c3ccccc3)n[nH]c2=S)c(O)c1Br	ALR inh inconclusive (no result: NTR1 ag)
CC(C)(C)OC(=O)NCCCCCNC(=O)c1[nH]cnc1C(=O)Nc1ccccc1	none (no result: UBC9 SUMO inh)
COc1ccc(-c2nc(N)nc(C(F)(F)F)c2-c2ccccc2OC)c(O)c1	none
COc1cccc(NC(=O)CSc2nnc(-c3ccoc3C)n2-c2ccccc2)c1	none (no result: Cardio protect)
COc1ccc(/C=C/C(=O)NC(=S)NNC(=O)c2ccco2)cc1	ALR inh 86
CC(C)(C)C(=O)Cn1c(=O)n(-c2ccc(F)cc2F)c(=O)c2sccc21	none
COc1ccc2c(c1)c(C(=O)N/N=C/c1ccc(Br)cc1)c(C)n2C	none (no result: ALR inh)
Cc1csc2nc(CNS(=O)(=O)c3ccc(-c4ccccc4)cc3)cn12	none
CC(=O)Nc1cc(OC(C)=O)c2nonc2c1OC(C)=O	UBC9 SUMO inh 101
CCC1=C(OC(=O)N(CC)CC)N2C(=O)OC(=NCC(=O)OC)[C@]2(C)[C@H]2C1=CC[C@H]1C(=O)NC(=O)[C@H]12	none
CN1c2ccccc2Sc2cc(N)ccc21	ALR inh 95
CC(C)c1ccc(NC2CCCN(C(=O)c3cccnc3)C2)cc1 (configuration not stated)	none
N#Cc1ccc(/C=C/C(=O)c2ccco2)cc1	none
Cc1ccc(N=Nc2c(N)[nH]n3c(=O)cc(C)nc23)cc1	ALR inh 97 (no result: NTR1 ag)
Cc1oc(-c2cccc(Cl)c2)nc1CS(=O)(=O)CC(=O)NCCCN1CCOCC1	none
COc1ccc(-c2cc(C(=O)NN)[nH]n2)cc1OC	ALR inh 98.4
O=C(CCl)N=c1sccn1Cc1ccccc1Cl	none (no result: ALR inh)
CSc1nnc(C)c(/C=C/Nc2ccc(Cl)cc2)n1	none
CCOC(=O)c1ccc(N2C(=O)CC(NNC(=O)c3ccc(Br)s3)C2=O)cc1 (configuration not stated)	none
CCCc1cc(SCC(=O)Nc2c(C)n(C)n(-c3ccccc3)c2=O)n2c(nc3ccccc32)c1C#N	ALR inh 98.1 (no result: Cardio protect)
COc1cc(/C=N/NC(=O)c2nc(C)cc(C)n2)ccc1O	ALR inh 99
CC(C)(C)n1ncc2c(=O)n(CC(=O)Nc3ccc4c(c3)OCCO4)cnc21	none
Cc1occc1C(=O)Nc1ccc2c(c1)CCC2	ALR inh 96
COC(=O)c1ccc(CSc2nc3c(cnn3-c3ccc(C)cc3)c(=O)[nH]2)o1	none
O=C(NNC(=S)Nc1ccc(F)cc1)c1cccc([N+](=O)[O-])c1	none (no result: ALR inh)
O=C(CC(c1ccccc1)c1ccccc1)Nc1ccc(O)cc1	ALR inh 99
Cc1c(NC(=S)N/N=C/c2ccc(N(C)C)cc2)c(=O)n(-c2ccccc2)n1C	ALR inh 99.3
C(=N\Nc1ccccn1)/c1c[nH]c2ccccc12	ALR inh 99
CC1=CC(=O)C=C(C)C1=NOC(=O)c1cccc([N+](=O)[O-])c1	ALR inh 100
O=C(O)CCCC(=O)N1CCN(c2nc(-c3ccccc3)c3ccccc3n2)CC1	ALR inh 77
COc1ccc(NC(=O)CSc2nc(-c3ccco3)nc3cc(=O)[nH]n23)cc1Cl	ALR inh 99
Cc1ccc(NC(=S)NNc2ccc(C(=O)O)cc2[N+](=O)[O-])cc1C	ALR inh 98.7 (no result: UBC9 SUMO inh)
COc1ccc(-n2cnnc2SCCC#N)cc1	none
Cc1ccc(O)c(NC(=S)NC(=O)c2ccccc2Cl)c1	ALR inh 97.3
O=C(CSC1=NS(=O)(=O)c2ccccc2N1)Nc1ccc(F)cc1	ALR inh 96.7 (no result: UBC9 SUMO inh)
CC(/C=C1\SC(=S)N(NC(=O)c2ccc(C)cc2)C1=O)=C\c1ccccc1	none
CCCCc1c(O)nc(SCC(=O)Nc2ccc(C)cc2)n(-c2ccc(OC)cc2)c1=O	ALR inh 99 (no result: UBC9 SUMO inh)
CCn1c(SCC(=O)c2ccccc2)nnc1-c1ccoc1C	ALR inh 84.1
O=C(O)c1ccc(S(=O)(=O)/N=C2\C=C(Nc3ccccc3F)C(=O)c3ccccc32)cc1	UBC9 SUMO inh 91.6
NC(=S)N/N=C1\CC(n2nnnc2-c2ccccc2)C2COC1O2 (configuration not stated)	none
O=C(CCc1ccccc1)Nc1ccccc1	none
CC(C)(C)NC(=O)C(c1ccncc1)N(Cc1cccs1)C(=O)c1csnn1 (configuration not stated)	none
O=C(CSc1n[nH]c(-c2ccccc2)n1)c1ccccc1	ALR inh 97.2
CCOC(=O)NC1(C(F)(F)F)NC(=O)N(c2cccc(C(F)(F)F)c2)C1=O (configuration not stated)	none (no result: ALR inh)
CN(CC(=O)Nc1ccccc1Cl)C(=O)CCc1nc2ccccc2c(=O)[nH]1	Cardio protect 64.0 (no result: UBC9 SUMO inh)
COc1ccc(/C=N/NC(=O)c2cc[n+]([O-])cc2)cc1OC	none
O=C(c1ccsc1)N1CCCC(Nc2ccc(F)c(F)c2)C1 (configuration not stated)	none
COc1cc(OC)cc(C(=O)N2CCN=C2SCc2cccnc2)c1	ALR inh 99.7
Cn1cccc1C(=O)Nc1nc(-c2ccccn2)cs1	none
C=CCN1C(=O)CSC1=Nc1ccc(O)cc1	ALR inh 99.2
O=C(CSc1nncn1-c1cccnc1)Nc1ccccc1C(F)(F)F	none (no result: ALR inh)
O=c1[nH]c2c(c(=O)[nH]1)CCCCCC2	none (no result: NTR1 ag, UBC9 SUMO inh, ALR inh)
COc1cccc(C(=O)Oc2ccc(/C=N/NC(=O)c3ccncc3)cc2OC)c1	none
